# From PubChem BioAssay (NCATS)
# Values without a mark were called inactive. Results filed as inconclusive are left out. Where a call stands in place of a potency, no number is given. Active and inactive are the calls of the source. Unless noted, the call rests on the fitted dose curve; in most records, active means well fitted curve in the direction sought with a large enough effect; inconclusive means small, poorly fitted or top-dose-only effect, or another doubt; inactive means no such curve, though single readings can be large; an effect the other way counts as inactive or inconclusive.
# How the values were obtained:
# [1] = Stat Signaling Pathway (AID 446; active means well fitted curve in either direction with a large enough effect, not every such curve was filed as active;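 further: ME-180 cervical cancer cells given 40 pM IL-6 alongside compound; SIE-controlled beta-lactamase reporter measured as 460/530 nm FRET emission ratio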)
# Outline: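 ME-180 SIE-bla cells; overnight plating; cpd + IL-6 40 pM, 5 h, 37 C; LiveBLAzer 2.5 h RT; 460/530 nm emission ratio. Normalized to 300 pM IL-6 and 125 nM JAK inhibitor controls.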
# [2] = biological target: Glucocorticoid receptor (Homo sapiens) (UniProt P04150); test: GR-EFC Redistribution (AID 451; calls by dose curve; further: potency means the concentration at half of the fitted maximal effect); details: CHO-K1 GR-EFC translocation, beta-gal luminescence, 2 h
# Glucocorticoid receptor (Homo sapiens), sequence (P04150 whole entry, looked up, the tested form may be a part): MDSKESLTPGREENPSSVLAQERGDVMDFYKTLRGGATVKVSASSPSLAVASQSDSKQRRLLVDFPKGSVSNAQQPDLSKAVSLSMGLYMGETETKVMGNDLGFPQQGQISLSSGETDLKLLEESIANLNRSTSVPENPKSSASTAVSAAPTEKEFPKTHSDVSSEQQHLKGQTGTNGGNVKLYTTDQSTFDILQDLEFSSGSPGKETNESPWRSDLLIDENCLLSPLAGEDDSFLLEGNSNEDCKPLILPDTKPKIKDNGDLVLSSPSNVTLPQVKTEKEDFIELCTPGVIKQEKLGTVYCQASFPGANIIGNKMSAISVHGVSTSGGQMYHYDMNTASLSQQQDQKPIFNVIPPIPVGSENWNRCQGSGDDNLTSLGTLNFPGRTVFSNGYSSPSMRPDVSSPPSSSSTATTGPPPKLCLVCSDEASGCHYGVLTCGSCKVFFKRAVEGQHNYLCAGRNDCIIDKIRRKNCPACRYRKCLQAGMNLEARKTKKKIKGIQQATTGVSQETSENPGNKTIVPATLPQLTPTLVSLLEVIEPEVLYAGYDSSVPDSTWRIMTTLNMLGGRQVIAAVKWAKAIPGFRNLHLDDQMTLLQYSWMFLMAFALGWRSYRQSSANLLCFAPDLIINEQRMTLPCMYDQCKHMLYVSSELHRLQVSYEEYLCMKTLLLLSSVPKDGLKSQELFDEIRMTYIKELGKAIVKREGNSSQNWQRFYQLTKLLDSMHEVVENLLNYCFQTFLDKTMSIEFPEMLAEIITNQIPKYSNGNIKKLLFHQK
# Outline: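 CHO-K1 cells expressing nuclear EA and GR-ED fragments of b-gal; compounds titrated up to 46 uM final, 2 h at 37 C. GR nuclear translocation read as complemented b-gal luminescence after 1 h RT detection.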
# [3] = biological target: Mitogen-activated protein kinase 10 (Mus musculus) (UniProt Q61831); test: JNK3 AlphaScreen Assay (AID 530; active means well fitted curve in either direction with a large enough effect, not every such curve was filed as active;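 further: kinase came from lysate of stimulated human HepG2 cells; signal reports phosphorylation of biotinylated GST-cJun 1-79 at Ser73 with 10 µM ATP; series mostly up to about 57 µM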)
# Outline: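 Pre-activated (IL-1β/TNFα) JNK3 in HepG2 lysates phosphorylates biotin-GST-cJun(1-79), 10 uM ATP; anti-phospho-cJun(Ser73) AlphaScreen read at room temperature, pH 7.6 Tris buffer. Compounds pre-incubated 15 min as titrations.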
# [4] = biological target: 3',5'-cyclic-AMP phosphodiesterase 4B (Homo sapiens) (UniProt Q07343); test: qHTS Assay for Inhibitors of PDE-IV (AID 607; active means well fitted activation curve with a large enough effect in the main read-out, with a control signal flat, not every such curve was filed as active)
# Outline: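 ACTOne HEK293 cells carry a modified cAMP-gated CNG channel and express endogenous PDE4; plated 1000 cells/well, compounds up to 22.9 uM final. Membrane-potential dye fluorescence (ex 535/em 590) was read; parental cells received 10 uM forskolin + 100 uM RO 20-1724.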
# [5] = biological target: Guanine nucleotide-binding protein G(i) subunit alpha-1 (Homo sapiens) (UniProt P63096); test: qHTS Assay for Inhibitors of RGS12 GoLoco Motif Activity (Green Fluorophore) (AID 879);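 further: negative values mean loss of peptide binding seen as reduced polarization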
# Outline: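 Fluorescence polarization assay: 50 nM Gαi1 with 10 nM FITC-labeled RGS12 GoLoco peptide in 10 mM Tris pH 7.5, 150 mM NaCl, 0.1 mM GDP, 0.05% NP40, 10 min at room temperature with compound.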
# [6] = qHTS Assay for Identification of Small Molecule Antagonists for Thrombopoietin (TPO) Signaling Pathway (AID 918); details: TPO-dependent cell signaling reporter, antagonist mode; further: potency means the concentration at half of the fitted maximal effect; nearly all actives have a fitted effect of over 60% in size
# Outline: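 Murine Ba/F3 cells expressing human TPO receptor and a Glycoprotein IIb promoter-luciferase reporter, IL-3-starved overnight, treated with compound plus TPO at EC50 (26 pM final). After 24 h at 37 C, luminescence read to detect inhibitors.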
# [7] = biological target: Muscarinic acetylcholine receptor M1 (Rattus norvegicus) (UniProt P08482); test: qHTS Assay for Antagonists of Acetylcholine Muscarinic M1 Receptor: Measurement of IP-One Response (AID 944); further: nearly all actives have a fitted effect of over 75% in size
# Muscarinic acetylcholine receptor M1 (Rattus norvegicus), sequence (P08482 whole entry, looked up): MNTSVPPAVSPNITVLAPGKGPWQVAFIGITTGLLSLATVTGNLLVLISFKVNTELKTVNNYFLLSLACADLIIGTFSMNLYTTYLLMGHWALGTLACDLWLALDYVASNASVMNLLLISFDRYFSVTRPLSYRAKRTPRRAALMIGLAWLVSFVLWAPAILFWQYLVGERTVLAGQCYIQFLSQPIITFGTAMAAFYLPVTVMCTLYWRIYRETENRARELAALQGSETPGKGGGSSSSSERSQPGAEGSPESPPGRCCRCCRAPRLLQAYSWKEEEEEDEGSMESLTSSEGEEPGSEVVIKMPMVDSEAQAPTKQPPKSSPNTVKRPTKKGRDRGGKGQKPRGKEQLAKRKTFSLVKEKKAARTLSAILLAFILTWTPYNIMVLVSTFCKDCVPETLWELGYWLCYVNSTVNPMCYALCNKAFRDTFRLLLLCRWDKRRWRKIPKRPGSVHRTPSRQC
# Outline: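 CHO cells stably expressing rat M1, pretreated 10 min with compound, then stimulated 30 min with carbachol at EC80 (200 nM) in LiCl-containing buffer pH 7.4; IP1 accumulation read by HTRF competition (665/620 nm).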
# [8] = biological target: Pyruvate kinase (Leishmania mexicana) (UniProt Q27686); test: qHTS Validation Assay for Inhibitors of Leishmania Mexicana Pyruvate Kinase (AID 945)
# Outline: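 An endpoint luciferase assay: 0.2 nM LmPYK E451W turns over 0.5 mM PEP with 0.1 mM ADP for 1 h at room temperature, pH 7.2, before PKLight addition. Values are normalized to DMSO-only wells.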
# [9] = biological target: Pyruvate kinase PKM (Homo sapiens) (UniProt P14618); test: qHTS Assay for Activators of Human Muscle Pyruvate Kinase (AID 954; active means well fitted curve in the direction sought with a large enough effect, not every such curve was filed as active)
# Outline: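 Luminescence from a luciferase ATP-detection/stop reagent reported PKM2 activity. Reactions contained 0.1 nM purified human enzyme, 0.5 mM PEP, 0.1 mM ADP and 7 mM MgCl2 at pH 7.2, run 1 h at RT.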
# [10] = biological target: Alpha-galactosidase A (Homo sapiens) (UniProt P06280); test: Counterscreen for Glucocerebrosidase Inhibitors: qHTS Assay for Human alpha-Galactosidase at pH 4.5 (AID 992)
# Outline: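 Enzyme at 2 nM final was combined with compound (0.7 nM to 77 uM) and 80 uM 4-methylumbelliferyl alpha-D-galactopyranoside in 50 mM citric acid, 0.005% Tween-20, pH 4.5. After 20 min at room temperature, fluorescence was read (Ex 365/Em 440 nm); AC50 came from Hill fits.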
# [11] = biological target: alpha-glucosidase (Oryza sativa, rice) (UniProt Q653V4); test: Counterscreen for Glucocerebrosidase Inhibitors: qHTS Assay for Rice alpha-Glucosidase at pH 5.0 (AID 997)
# Outline: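 Rice alpha-glucosidase (4 nM final) with 400 uM 4-methylumbelliferyl-alpha-D-glucopyranoside in citrate buffer pH 5.0, 20 min at room temperature, stopped at pH 10; fluorescence 365/440 nm, compounds 0.7 nM–77 uM, AC50 from Hill fits.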
# [12] = biological target: DNA repair nuclease/redox regulator APEX1 (Homo sapiens) (UniProt P27695); test: qHTS Validation Assay for Inhibitors of the Human Apurinic/apyrimidinic Endonuclease 1 (APE1) (AID 1705;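 further: TAMRA fluorescence gain over two minutes as APE1 cuts a quenched THF abasic duplex; series mostly up to about 57 µM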)
# DNA repair nuclease/redox regulator APEX1 (Homo sapiens), sequence (P27695 whole entry, looked up): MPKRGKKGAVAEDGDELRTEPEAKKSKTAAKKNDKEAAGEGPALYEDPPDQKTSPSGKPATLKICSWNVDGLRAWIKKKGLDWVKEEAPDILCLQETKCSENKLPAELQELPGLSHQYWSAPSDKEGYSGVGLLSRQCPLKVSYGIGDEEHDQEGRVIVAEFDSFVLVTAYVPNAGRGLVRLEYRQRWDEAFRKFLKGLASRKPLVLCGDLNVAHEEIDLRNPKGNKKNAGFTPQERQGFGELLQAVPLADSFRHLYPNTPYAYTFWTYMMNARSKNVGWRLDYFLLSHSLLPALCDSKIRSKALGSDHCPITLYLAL
# Outline: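 Activity read as rising fluorescence (598 nm emission, 525 nm excitation) from incision of a TAMRA/BHQ-2 duplex carrying a THF abasic site (50 nM). Compound and enzyme sat 15 min at RT before substrate start; signal change between first and third 60-s reads.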
# [13] = Counterscreen for APE1 Inhibitors: Fluorescent Dye Displacement Validation Assay (AID 1707)
# Outline: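 Thiazole Orange displacement from dsDNA: 250 nM ThO with 50 nM TAMRA-labelled abasic-site (tetrahydrofuran) duplex in 50 mM Tris-HCl pH7.5, 50mM NaCl, 2 mM MgCl2, 0.01% Tween-20. Loss of endpoint fluorescence (ex 480 nm, em 540 nm) flags DNA binders.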
# [14] = qHTS for differential inhibitors of proliferation of Plasmodium falciparum line 7G8 (AID 1815);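 further: potency means the concentration at half of the fitted maximal effect; parasite growth measured after three days of incubation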
# [15] = qHTS for differential inhibitors of proliferation of Plasmodium falciparum line GB4 (AID 1816); details: Potency: Plasmodium falciparum GB4 proliferation inhibition;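 further: potency means the concentration at half of the fitted maximal effect; parasite growth measured after 72 h incubation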
# [16] = biological target: Ferritin light chain (Equus caballus) (UniProt P02791); test: qHTS Validation Assay for Identification of Novel General Anesthetics (AID 2323); further: series mostly up to about 77 µM
# Ferritin light chain (Equus caballus), sequence (P02791 2-175 limits assumed): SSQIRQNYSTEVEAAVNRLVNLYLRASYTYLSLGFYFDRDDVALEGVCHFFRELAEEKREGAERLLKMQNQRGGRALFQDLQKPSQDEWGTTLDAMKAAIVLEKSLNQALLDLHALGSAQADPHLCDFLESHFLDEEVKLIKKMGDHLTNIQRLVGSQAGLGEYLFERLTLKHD
# Outline: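 Competitive displacement of the profluorescent anesthetic 1-AMA (50% saturated, PBS) from 10 uM apoferritin, 10 min, room temperature. Activity is normalized 380/535 nm fluorescence; concentration-response fitted with a four-parameter Hill equation.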
# [17] = biological target: ATP-dependent DNA helicase Q1 (Homo sapiens) (UniProt P46063); test: qHTS Validation Assay for Inhibitors of RecQ-Like Dna Helicase 1 (RECQ1) (AID 2353)
# ATP-dependent DNA helicase Q1 (Homo sapiens), sequence (P46063 whole entry, looked up): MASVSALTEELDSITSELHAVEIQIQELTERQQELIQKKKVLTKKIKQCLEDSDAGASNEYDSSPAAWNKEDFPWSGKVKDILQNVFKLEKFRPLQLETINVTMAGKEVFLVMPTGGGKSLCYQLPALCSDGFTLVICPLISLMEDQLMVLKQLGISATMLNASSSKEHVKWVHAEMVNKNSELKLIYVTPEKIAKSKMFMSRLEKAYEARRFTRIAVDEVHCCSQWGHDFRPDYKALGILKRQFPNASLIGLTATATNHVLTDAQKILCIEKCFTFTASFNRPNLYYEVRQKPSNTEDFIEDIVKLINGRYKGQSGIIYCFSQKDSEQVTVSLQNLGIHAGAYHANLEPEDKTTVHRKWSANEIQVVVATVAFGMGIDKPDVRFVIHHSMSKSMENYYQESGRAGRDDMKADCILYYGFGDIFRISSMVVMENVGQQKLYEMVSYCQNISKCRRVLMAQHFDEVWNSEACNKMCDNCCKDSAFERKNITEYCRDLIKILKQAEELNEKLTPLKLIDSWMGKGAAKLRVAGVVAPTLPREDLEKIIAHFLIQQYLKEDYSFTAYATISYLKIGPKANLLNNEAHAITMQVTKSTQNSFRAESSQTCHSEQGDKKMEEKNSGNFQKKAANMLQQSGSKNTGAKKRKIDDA
# Outline: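 50 nM RECQ1T1 preincubated 15 min with compound in Tris pH 8.0 buffer with MgCl2, DTT, Tween-20 and 2.5 ug/ml poly(dI-dC); started with 200 nM TAMRA/BHQ-2 forked duplex and 2 mM ATP. Unwinding read as fluorescence (525/598 nm), two reads 2 h apart.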
# [18] = biological target: M-phase phosphoprotein 8 (Homo sapiens) (UniProt Q99549); test: qHTS Validation Assay for Inhibitors for MPP8 Chromodomain Interactions with Methylated Histone Tails (AID 488949); further: nearly all actives have a fitted effect of over 55% in size; further: potency means the concentration at half of the fitted maximal effect
# M-phase phosphoprotein 8 (Homo sapiens), sequence (Q99549 whole entry, looked up): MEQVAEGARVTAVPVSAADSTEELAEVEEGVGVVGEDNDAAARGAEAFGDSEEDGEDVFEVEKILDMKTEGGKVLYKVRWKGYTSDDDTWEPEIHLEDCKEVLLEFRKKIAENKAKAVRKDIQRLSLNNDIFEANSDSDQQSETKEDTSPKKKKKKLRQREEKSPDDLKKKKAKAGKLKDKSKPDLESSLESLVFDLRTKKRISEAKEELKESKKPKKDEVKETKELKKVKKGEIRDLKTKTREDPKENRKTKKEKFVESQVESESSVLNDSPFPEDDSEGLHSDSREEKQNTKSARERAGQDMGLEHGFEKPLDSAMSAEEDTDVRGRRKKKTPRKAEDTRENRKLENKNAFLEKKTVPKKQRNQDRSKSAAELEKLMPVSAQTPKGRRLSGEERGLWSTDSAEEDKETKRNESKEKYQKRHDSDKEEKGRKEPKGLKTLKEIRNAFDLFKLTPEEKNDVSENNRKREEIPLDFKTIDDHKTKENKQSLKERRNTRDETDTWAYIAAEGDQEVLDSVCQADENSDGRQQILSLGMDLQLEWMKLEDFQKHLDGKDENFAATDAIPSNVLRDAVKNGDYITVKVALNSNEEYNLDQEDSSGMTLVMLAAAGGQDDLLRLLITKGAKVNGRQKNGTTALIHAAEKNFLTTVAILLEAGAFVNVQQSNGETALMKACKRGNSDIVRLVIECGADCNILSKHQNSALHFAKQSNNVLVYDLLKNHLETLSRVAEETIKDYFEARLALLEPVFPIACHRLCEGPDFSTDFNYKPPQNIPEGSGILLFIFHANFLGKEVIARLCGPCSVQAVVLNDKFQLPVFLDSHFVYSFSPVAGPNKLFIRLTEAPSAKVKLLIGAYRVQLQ
# Outline: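 AlphaScreen proximity signal from streptavidin donor and Ni-chelate acceptor beads (10 ug/mL each) reported binding of MPP8 to trimethyl-K9 H3(1-18) peptide, both at 50 nM. The complex formed 30 min before a 30 min compound exposure at room temperature, in PBS pH 7.4.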
# [19] = biological target: Thyrotropin receptor (Homo sapiens) (UniProt P16473); test: qHTS Assay for Antagonists of the Thyroid Stimulating Hormone Receptor (AID 488980); further: series mostly up to about 58 µM
# Thyrotropin receptor (Homo sapiens), sequence (P16473 whole entry, looked up): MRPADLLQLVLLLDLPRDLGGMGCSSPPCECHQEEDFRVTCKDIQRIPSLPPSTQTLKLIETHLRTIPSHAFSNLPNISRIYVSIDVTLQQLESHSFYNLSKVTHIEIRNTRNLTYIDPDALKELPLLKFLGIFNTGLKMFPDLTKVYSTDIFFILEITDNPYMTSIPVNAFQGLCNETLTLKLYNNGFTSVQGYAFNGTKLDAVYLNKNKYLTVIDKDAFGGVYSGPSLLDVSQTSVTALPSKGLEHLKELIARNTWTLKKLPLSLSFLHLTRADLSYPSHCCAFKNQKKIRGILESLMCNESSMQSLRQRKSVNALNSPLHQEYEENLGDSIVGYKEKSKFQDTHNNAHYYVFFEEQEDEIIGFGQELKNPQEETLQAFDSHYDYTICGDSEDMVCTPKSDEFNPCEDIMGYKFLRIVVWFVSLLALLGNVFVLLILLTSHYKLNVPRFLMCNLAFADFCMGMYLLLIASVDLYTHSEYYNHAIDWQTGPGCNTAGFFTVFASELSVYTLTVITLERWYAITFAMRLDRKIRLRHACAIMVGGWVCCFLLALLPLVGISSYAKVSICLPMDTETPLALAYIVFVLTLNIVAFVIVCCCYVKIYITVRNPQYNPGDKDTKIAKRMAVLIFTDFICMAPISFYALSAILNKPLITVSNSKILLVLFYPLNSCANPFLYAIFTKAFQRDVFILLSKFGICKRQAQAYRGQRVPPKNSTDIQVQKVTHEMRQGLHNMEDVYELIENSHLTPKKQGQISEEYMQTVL
# Outline: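 Inhibition of cAMP raised by EC80 TSH (4 nM final) was read by HTRF, with lysate cAMP competing against cAMP-d2 for cryptate antibody after 30 min at room temperature. The cells were transfected HEK293 held in phosphodiesterase inhibitor RO 20-1724 at 70 uM.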
# [20] = biological target: Thyrotropin-releasing hormone receptor (Homo sapiens) (UniProt P34981); test: qHTS for Small Molecule Agonists and Allosteric Enhancers of Human TRH Receptor: Validation Screen for Agonists (AID 493127;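 active means calcium activation more than 3 SD above the typical response in the agonist read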); details: TRH receptor agonist cell assay; at 2 µM; active compounds read high
# Thyrotropin-releasing hormone receptor (Homo sapiens), sequence (P34981 whole entry, looked up): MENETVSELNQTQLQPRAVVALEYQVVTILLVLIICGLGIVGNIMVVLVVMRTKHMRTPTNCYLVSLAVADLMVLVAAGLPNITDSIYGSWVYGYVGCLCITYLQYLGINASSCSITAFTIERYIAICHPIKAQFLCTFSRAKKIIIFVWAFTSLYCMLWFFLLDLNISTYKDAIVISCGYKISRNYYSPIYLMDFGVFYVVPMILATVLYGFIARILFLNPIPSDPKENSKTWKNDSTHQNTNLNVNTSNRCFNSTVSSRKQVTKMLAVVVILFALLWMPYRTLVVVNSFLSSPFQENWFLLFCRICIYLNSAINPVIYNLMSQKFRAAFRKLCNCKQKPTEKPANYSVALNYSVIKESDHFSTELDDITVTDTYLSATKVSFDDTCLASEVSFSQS
# Outline: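 TRHR cells loaded with fluo-8 calcium dye; FDSS kinetic fluorescence (Ex 480/Em 530) read at 1 s/cycle after 23 nL compound addition. Agonist-mode calcium response recorded before the 10 nM TRH (EC20) addition.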
# [21] = biological target: Galactokinase (Homo sapiens) (UniProt P51570); test: qHTS Validation Assay for Inhibitors of Human Galactokinase (GALK) (AID 493189)
# Galactokinase (Homo sapiens), sequence (P51570 whole entry, looked up): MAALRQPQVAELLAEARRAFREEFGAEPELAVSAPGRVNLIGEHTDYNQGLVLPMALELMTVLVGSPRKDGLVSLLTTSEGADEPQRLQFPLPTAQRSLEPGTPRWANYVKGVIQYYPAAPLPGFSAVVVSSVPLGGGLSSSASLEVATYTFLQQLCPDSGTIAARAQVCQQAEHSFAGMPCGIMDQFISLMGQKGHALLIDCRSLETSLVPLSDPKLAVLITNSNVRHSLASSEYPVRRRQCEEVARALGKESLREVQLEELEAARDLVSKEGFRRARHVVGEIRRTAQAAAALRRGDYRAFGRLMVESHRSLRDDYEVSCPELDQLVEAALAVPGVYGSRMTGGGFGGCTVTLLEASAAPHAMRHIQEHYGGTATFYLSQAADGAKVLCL
# Outline: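 Inhibition was measured as remaining ATP, detected by luciferase luminescence after a 1 h room-temperature reaction. Final conditions: 5 nM GALK, 100 uM galactose, 35 uM ATP, pH 8.0 HEPES buffer.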
# [22] = Validation screen for small molecules that induce DNA re-replication in SW480 colon adenocarcinoma cells (AID 504364)
# Outline: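 SW480 cells (250/well) exposed 48 h at 37 C, 5% CO2, then Hoechst-stained 40 min. Nuclear DNA content imaged by fluorescence scanning (405 nm excitation, 500-530 nm emission); re-replication scored as increased nuclei with elevated intensity.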
# [23] = biological target: Endonuclease 4 (Escherichia coli (strain K12)) (UniProt P0A6C1); test: Counterscreen for APE1 Inhibitors: qHTS Validation Assay for Inhibitors of Endonuclease IV (AID 1708)
# Outline: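 E. coli EndoIV at 2 nM final, preincubated 15 min at room temperature with compound, then 50 nM TAMRA/BHQ-2 THF abasic-site duplex added. Buffer: 50 mM Tris-HCl pH 7.5, 50 mM NaCl, 2 mM MgCl2, 1 mM DTT, 0.01% Tween-20. Kinetic fluorescence increase, third minus first read.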
# [24] = qHTS for differential inhibitors of proliferation of Plasmodium falciparum line 3D7 (AID 1876); further: potency means the concentration at half of the fitted maximal effect
# [25] = qHTS for differential inhibitors of proliferation of Plasmodium falciparum line D10 (AID 1877);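 further: potency means the concentration at half of the fitted maximal effect; parasites grown with compound for 72 h before DNA staining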
# [26] = qHTS for differential inhibitors of proliferation of Plasmodium falciparum line Dd2 (AID 1882); details: Potency: Plasmodium falciparum Dd2 proliferation inhibition; further: potency means the concentration at half of the fitted maximal effect; nearly all actives have a fitted effect of over 65% in size
# Outline: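 Dd2-infected erythrocytes (0.3% parasitemia, 2.5% hematocrit final) incubated with compound 72 h at 37 C, 5% CO2; lysed with saponin/Triton buffer containing SYBR Green I, incubated overnight in the dark, then read by fluorescence (485/535 nm). Normalized to 0.29 uM artemisinin and DMSO.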
# [27] = qHTS for differential inhibitors of proliferation of Plasmodium falciparum line W2 (AID 1883); details: Potency: Plasmodium falciparum W2 proliferation inhibition;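 further: potency means the concentration at half of the fitted maximal effect; parasites grown with compound for 72 h before lysis and staining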
# [28] = qHTS for differential inhibitors of proliferation of Plasmodium falciparum line HB3 (AID 1886); details: Potency: Plasmodium falciparum HB3 proliferation inhibition;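 further: potency means the concentration at half of the fitted maximal effect; parasites grown with compound for 72 h before SYBR Green readout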
# [29] = qHTS Assay for Modulators of Human Peripheral Myelin Protein 22 (PMP22) Expression/Activity (AID 1967; active means well fitted curve in the direction sought with a large enough effect in the signal ratio; the % refers to the signal ratio)
# Outline: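 Readout is the corrected green/red luminescence ratio after 24 h compound exposure, normalised to untreated cells (0%). Engineered MSC80 mouse Schwann cells express green luciferase from the mouse Pmp22 promoter and red luciferase from EF-alpha as internal control.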
# [30] = biological target: RecQ-like DNA helicase BLM (Homo sapiens) (UniProt P54132); test: qHTS Validation Assay for Inhibitors of Bloom's syndrome helicase (BLM) (AID 2364)
# Outline: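 50 nM BLM preincubated 15 min at room temperature with compound in pH 8.0 Tris buffer containing 2.5 ug/ml poly(dI-dC); started with 200 nM TAMRA/BHQ-2 forked duplex and 2 mM ATP (final). Unwinding read as TAMRA fluorescence increase, two reads 2 h apart.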
# [31] = Quantitative high throughput screen for delayed death inhibitors of the malarial parasite plastid, 96 hour incubation (AID 488745); further: potency means the concentration at half of the fitted maximal effect; nearly all actives have a fitted effect of over 70% in size
# Outline: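 Luciferase-expressing P. falciparum in erythrocytes (2% hematocrit, 0.1% parasitemia) incubated with compound for 96 h at 37 C, 5% CO2, in RPMI 1640 with 0.5% Albumax. Growth inhibition read as decreased luminescence.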
# [32] = Quantitative high throughput screen for delayed death inhibitors of the malarial parasite plastid, 48 hour incubation (AID 488752); further: potency means the concentration at half of the fitted maximal effect; nearly all actives have a fitted effect of over 65% in size
# Outline: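 Erythrocytes infected with firefly luciferase-expressing P. falciparum (2% hematocrit, 0.1% parasitemia) cultured with compound for 48 h at 37 C, 5% CO2, in RPMI 1640/0.5% Albumax. Growth inhibition read as loss of luminescence.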
# [33] = biological target: Transient receptor potential cation channel subfamily V member 1 (Homo sapiens) (UniProt Q8NER1); test: HTS Assay for Compounds that Act as Enhancers of the Vanilloid Receptor 1 (AID 488979)
# Outline: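 TRPV1 cells loaded with Fluo-8 calcium dye; compound added and Ca2+ signal (ex 480/em 520 nm) followed 3 min, then capsaicin at EC20 added and read 2 more min to detect enhancement.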
# [34] = biological target: Voltage-gated inwardly rectifying potassium channel KCNH2 (Homo sapiens) (UniProt Q12809); test: qHTS Assay for Small Molecule Inhibitors of the Human hERG Channel Activity (AID 588834);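 further: top concentration of the series differs between compounds; lower thallium flux fluorescence means stronger hERG block; nearly all actives have a fitted effect of over 50% in size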
# Outline: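 Kinetic FDSS fluorescence; U2OS + hERG BacMam (~100 virus particles/cell); FluxOR Tl+ flux; ~10 min cpd; AC50 (Hill).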
smiles,measurement,setting,value
CC(C)C[C@H](N)CSSC[C@@H](N)CC(C)C,outcome,[1],inactive
same,Potency,[2],> 46 µM
same,Potency,[3],inactive
same,Potency,[4],inactive
same,Potency,[5],inactive
same,Potency,[6],12.6 µM (active)
same,Potency,[7],inactive
same,outcome,[8],inactive
same,outcome,[9],inactive
same,outcome,[10],inactive
same,outcome,[11],inactive
same,Potency,[12],inactive
same,outcome,[13],inactive
same,Potency,[14],14.1 µM (active)
same,Potency,[15],10 µM (active)
same,outcome,[16],inactive
same,outcome,[17],inactive
same,Potency,[18],50.1 µM (active)
same,outcome,[19],inactive
same,activation,[20],6.19%
same,outcome,[21],inactive
same,Potency,[22],inactive
C[C@H]1c2cccc(O)c2C(O)=C2C(=O)[C@]3(O)C(O)=C(C(N)=O)C(=O)C(N(C)C)[C@@H]3[C@@H](O)C21 (stereo partly drawn),Potency,[12],inactive
same,outcome,[13],inactive
same,Potency,[23],inactive
same,Potency,[14],4.47 µM (active)
same,Potency,[15],8.91 µM (active)
same,Potency,[24],1 µM (active)
same,Potency,[25],11.2 µM (active)
same,Potency,[26],5.01 µM (active)
same,Potency,[27],1 µM (active)
same,Potency,[28],6.31 µM (active)
same,outcome,[29],inactive
same,outcome,[16],inactive
same,outcome,[17],inactive
same,Potency,[30],inactive
same,Potency,[31],0.37 µM (active)
same,Potency,[32],6.57 µM (active)
same,Potency,[18],inactive
same,outcome,[33],inactive
same,activation,[20],-0.125%
same,outcome,[21],inactive
same,Potency,[34],inactive
